Measured values as given in PubChem BioAssay (NCATS).
Records with an inconclusive call do not appear. Activity calls are given as the source filed them. Calls come from the whole dose curve; as a rule, active = well fitted curve in the direction sought with a large enough effect; inconclusive = small, poorly fitted or top-dose-only effect, or another doubt; inactive = no such curve, though single readings can be large; an effect the other way counts as inactive or inconclusive.

Tests used:
[1] = target: Cytochrome P450 3A4 (Homo sapiens) (UniProt P08684); assay: qHTS Assay for Inhibitors and Substrates of Cytochrome P450 3A4 (AID 884); note: nearly all actives have a fitted effect of over 50% in size; note: potency is the fitted concentration of half-maximal effect
How it was run: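 Luminescent readout of luciferin produced by CYP3A4 (20 nM) dealkylation of Luciferin-PPXE, 25 uM (its KM). NADPH-driven reaction ran 60 min at RT after 10 min compound preincubation; data scaled to 57 uM ketoconazole as 100% inhibition.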

[2] = target: Cytochrome P450 3A4 (Homo sapiens) (UniProt P08684); assay: qHTS Assay for Activators of Cytochrome P450 3A4 (AID 885); note: nearly all actives have a fitted effect of over 65% in size
How it was run: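 CYP3A4 activity: Luciferin-PPXE O-dealkylation, 25uM substrate, 200mM KPO4, RT throughout. Read-out is luciferase luminescence; higher values reflect activation.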

[3] = target: Ubiquitin carboxyl-terminal hydrolase 1 (Homo sapiens) (UniProt O94782); assay: Inhibitors of USP1/UAF1: Pilot qHTS (AID 504865); note: nearly all actives have a fitted effect of over 35% in size; note: potency is the fitted concentration of half-maximal effect
How it was run: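 1nM USP1/UAF1 + cpd, 15 min RT; start w/ Ub-Rho 150nM final; kinetic FL 480/540 nm, 6 reads q60 s. Buffer 50mM HEPES pH 7.8, 0.5mM EDTA, 1mM TCEP, 0.01% Tween-20, 0.1 mg/ml BSA.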

[4] = target: DNA dC->dU-editing enzyme APOBEC-3G (Homo sapiens) (UniProt Q9HC16); assay: qHTS for inhibitors of Vif-A3G interactions: Validation (AID 588379); note: 0% is about no effect
How it was run: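 Yellow fluorescence (Ex 488, Em 500-530) of Vif-coexpressing HeLa A3G-eYFP cells, scanned by Acumen cytometer, reports blocked A3G degradation. Cells plated at 700/well overnight at 37 deg C before compound addition, then a further overnight compound incubation at 37 deg C.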

[5] = qHTS profiling for inhibitors of Plasmodium falciparum proliferation (AID 504749);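 note: 0% = DMSO vehicle and full inhibition = artemisinin control; nearly all actives have a fitted effect of over 60% in size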; conditions: P. falciparum in erythrocytes, SYBR Green DNA, 72 h; at 28.7 µM (top of the series); parasite line B
How it was run: (§1)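 SYBR Green fluorescence (ex 485 nm, em 535 nm) reports parasite DNA after 72 h compound exposure of infected red cells at 0.3% parasitemia, 2.5% hematocrit; signal normalized to 0.29 uM artemisinin and vehicle wells.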

AA1029 = assay: as above; conditions: P. falciparum in erythrocytes, SYBR Green DNA, 72 h; series mostly up to 28.7 µM
How it was run: as §1

ATS189 = assay: as above; conditions: P. falciparum in erythrocytes, SYBR Green DNA, 72 h; series mostly up to 28.7 µM
How it was run: as §1

CP185 = assay: as above; conditions: P. falciparum in erythrocytes, SYBR Green DNA, 72 h; series mostly up to 28.7 µM
How it was run: as §1

CP201 = assay: as above; conditions: P. falciparum in erythrocytes, SYBR Green DNA, 72 h; series mostly up to 28.7 µM
How it was run: as §1

CP238 = assay: as above; conditions: P. falciparum in erythrocytes, SYBR Green DNA, 72 h; series mostly up to 28.7 µM
How it was run: as §1

CP252 = assay: as above; conditions: P. falciparum in erythrocytes, SYBR Green DNA, 72 h; series mostly up to 28.7 µM
How it was run: as §1

CP265 = assay: as above; conditions: P. falciparum in erythrocytes, SYBR Green DNA, 72 h; series mostly up to 28.7 µM
How it was run: as §1

CP286 = assay: as above; conditions: P. falciparum in erythrocytes, SYBR Green DNA, 72 h; series mostly up to 28.7 µM
How it was run: as §1

CP305 = assay: as above; conditions: P. falciparum in erythrocytes, SYBR Green DNA, 72 h; series mostly up to 28.7 µM
How it was run: as §1

CP325 = assay: as above; conditions: P. falciparum in erythrocytes, SYBR Green DNA, 72 h; series mostly up to 28.7 µM
How it was run: as §1

FAB9 = assay: as above; conditions: P. falciparum in erythrocytes, SYBR Green DNA, 72 h; series mostly up to 28.7 µM
How it was run: as §1

PC15 = assay: as above; conditions: P. falciparum in erythrocytes, SYBR Green DNA, 72 h; series mostly up to 28.7 µM
How it was run: as §1

PC49 = assay: as above; conditions: P. falciparum in erythrocytes, SYBR Green DNA, 72 h; series mostly up to 28.7 µM
How it was run: as §1

[6] = Confirmation and Secondary Assay for Modulators of Hemoglobin Beta Chain Splicing at IVS2 654 locus (AID 910);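 note: HeLa cells stably carrying EGFP split by mutant beta-globin IVS2-654 intron; % of control where 0% means no effect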
How it was run: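 HeLa cells stably expressing EGFP interrupted by β-globin IVS2-654 intron, seeded overnight in Opti-MEM/2% FCS, then treated 2 days at 37 °C. Restored splicing read as total peak GFP intensity per well by laser scanning cytometry (488 nm excitation, 500–520 nm emission); 500 nM antisense PNA as control.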

[7] = Confirmation and Secondary Assay for Modulators of Hemoglobin Beta Chain Splicing at IVS2 705 locus (AID 930);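 note: HeLa cells stably expressing the EGFP-705 splicing reporter; GFP fluorescence per well restored by corrected splicing of the IVS2-705 intron in EGFP; % of control where 0% means no effect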
How it was run: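 Fluorescence gain (488 nm laser, 500-520 nm PMT) reflects restored correct splicing of a mutant IVS2-705 intron inside EGFP in stably transfected HeLa cells after 2-day compound treatment.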

Sequence of Cytochrome P450 3A4 (Homo sapiens) (P08684 whole entry, looked up): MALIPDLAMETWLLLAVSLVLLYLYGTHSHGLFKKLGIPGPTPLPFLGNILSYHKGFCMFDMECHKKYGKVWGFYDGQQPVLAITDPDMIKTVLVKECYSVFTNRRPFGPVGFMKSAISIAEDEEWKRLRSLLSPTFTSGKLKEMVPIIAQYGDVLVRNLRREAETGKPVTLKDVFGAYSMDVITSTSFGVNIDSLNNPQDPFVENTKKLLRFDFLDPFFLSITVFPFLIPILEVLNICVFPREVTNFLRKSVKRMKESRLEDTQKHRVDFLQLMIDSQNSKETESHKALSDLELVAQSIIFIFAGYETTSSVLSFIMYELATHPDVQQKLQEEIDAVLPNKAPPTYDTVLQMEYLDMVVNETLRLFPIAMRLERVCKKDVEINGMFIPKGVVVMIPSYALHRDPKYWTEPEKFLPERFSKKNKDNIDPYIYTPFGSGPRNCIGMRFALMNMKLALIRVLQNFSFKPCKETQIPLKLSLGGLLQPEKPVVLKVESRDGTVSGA
Sequence of DNA dC->dU-editing enzyme APOBEC-3G (Homo sapiens) (Q9HC16 whole entry, looked up): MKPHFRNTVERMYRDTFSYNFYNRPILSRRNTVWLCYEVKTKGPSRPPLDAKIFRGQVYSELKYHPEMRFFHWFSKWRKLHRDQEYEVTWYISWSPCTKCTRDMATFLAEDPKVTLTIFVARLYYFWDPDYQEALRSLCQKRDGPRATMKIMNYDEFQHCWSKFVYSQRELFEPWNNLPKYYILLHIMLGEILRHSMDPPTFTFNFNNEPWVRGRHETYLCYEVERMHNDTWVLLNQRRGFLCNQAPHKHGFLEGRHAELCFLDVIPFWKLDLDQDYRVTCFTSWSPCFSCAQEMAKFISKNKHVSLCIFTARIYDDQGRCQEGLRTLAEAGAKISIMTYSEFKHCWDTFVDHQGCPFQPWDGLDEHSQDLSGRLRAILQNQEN
Sequence of Ubiquitin carboxyl-terminal hydrolase 1 (Homo sapiens) (O94782 whole entry, looked up): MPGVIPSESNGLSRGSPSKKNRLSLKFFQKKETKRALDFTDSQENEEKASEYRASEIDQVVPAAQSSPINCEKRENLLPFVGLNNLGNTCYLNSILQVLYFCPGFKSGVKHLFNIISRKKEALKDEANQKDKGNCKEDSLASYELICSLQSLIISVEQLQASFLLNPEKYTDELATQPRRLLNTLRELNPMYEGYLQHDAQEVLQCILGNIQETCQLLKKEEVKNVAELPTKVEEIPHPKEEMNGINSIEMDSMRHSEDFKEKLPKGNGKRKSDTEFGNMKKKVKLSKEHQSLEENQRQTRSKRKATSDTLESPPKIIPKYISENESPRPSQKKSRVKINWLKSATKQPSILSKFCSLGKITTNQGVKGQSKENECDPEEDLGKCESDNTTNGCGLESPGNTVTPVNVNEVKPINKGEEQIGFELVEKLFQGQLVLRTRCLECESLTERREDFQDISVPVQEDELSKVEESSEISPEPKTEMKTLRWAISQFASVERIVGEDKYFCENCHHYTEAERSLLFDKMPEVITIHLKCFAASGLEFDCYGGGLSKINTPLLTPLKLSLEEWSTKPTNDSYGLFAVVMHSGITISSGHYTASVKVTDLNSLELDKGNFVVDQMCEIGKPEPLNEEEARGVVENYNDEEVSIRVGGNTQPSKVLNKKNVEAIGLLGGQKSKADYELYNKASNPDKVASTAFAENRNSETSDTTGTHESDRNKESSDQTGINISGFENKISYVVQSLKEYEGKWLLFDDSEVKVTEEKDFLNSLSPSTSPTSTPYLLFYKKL

COc1cc2c(C)c3c4c(cc(OC)c(OC)c4c2cc1OC)CCN3C
inactive: Potency [2] | Potency [4]
active: Potency [1] 15.8 µM | Potency [3] 25.1 µM

COc1ccc(-c2nc3ccc(C4=C(C)CC(=O)NN4)cc3[nH]2)cc1
inactive: activity, negative = inhibition [5] -13% | Potency (AA1029) | Potency (ATS189) | Potency (CP185) | Potency (CP201) | Potency (CP238) | Potency (CP252) | Potency (CP265) | Potency (CP286) | Potency (CP305) | Potency (CP325) | Potency (FAB9) | Potency (PC15) | Potency (PC49)

Nc1nc2c(c(=O)[nH]1)N=C(CNc1ccc(C(=O)NC(CCC(=O)O)C(=O)O)cc1)CN2 (stereo unspecified)
inactive: Potency [1] | Potency [3] | Potency [4]

COc1cccc2oc(-c3ccccc3)cc(=O)c12
inactive: Potency [2] | Potency [3] | Potency [4]

COc1ccc2c(=O)c(-c3ccccc3)coc2c1
inactive: Potency [2] | Potency [3] | Potency [4]

COC(=O)CC1C(C)(C)C(=O)C2CC3C4=CC(=O)OC(c5ccoc5)[C@]4(C)CCC3[C@@]1(C)C2=O (stereo partly specified)
inactive: Potency [2] | outcome [6] | outcome [7] | Potency [3]
active: Potency [1] 7.94 µM

O=c1c(-c2ccc(O)cc2)coc2c(C3OC(CO)C(O)C(O)C3O)c(O)ccc12 (stereo unspecified)
inactive: Potency [1] | outcome [6] | outcome [7] | Potency [3]

COc1ccc(-c2cc(=O)c3c(OC(C)=O)cc(OC(C)=O)cc3o2)cc1
inactive: Potency [2] | outcome [6] | outcome [7] | Potency [3]
active: Potency [1] 25.1 µM

Cc1csc(-c2nc3ccccc3n2C)n1
active: Potency [1] 31.6 µM
inactive: Potency [2] | Potency [3] | Potency [4]

O=C(O)/C=C/C=C/c1ccccc1
inactive: Potency [1] | outcome [6] | outcome [7] | Potency [3]

CC(=O)OC1CC2C(C)(C)C(=O)CC[C@]2(C)C2CC[C@]3(C)C(=CC(=O)OC3c3ccoc3)[C@]12C (stereo partly specified)
inactive: Potency [2] | outcome [6] | outcome [7] | Potency [3]
active: Potency [1] 6.31 µM

O=C1CC(c2ccccc2O)Oc2ccc(O)cc21 (stereo unspecified)
inactive: Potency [2] | Potency [3] | Potency [4]

CCC(=O)O[C@H]1C(O[C@@H]2C(C)[C@H](O[C@H]3C[C@@](C)(OC)C(O)C(C)O3)C(C)C(=O)OC(CC)[C@@](C)(O)C(O)[C@H](C)C(=O)C(C)C[C@]2(C)O)OC(C)CC1N(C)C (stereo partly specified)
active: Potency [1] 0.631 µM | Potency [3] 20 µM
inactive: Potency [2] | outcome [6] | outcome [7]

COC(=O)CCC(C)C1CCC2C3C(C[C@H](O)C12C)C1(C)CC[C@@H](O)CC1C[C@H]3O (stereo partly specified)
inactive: Potency [2] | Potency [3] | Potency [4]

CC1c2cccc(O)c2C(O)=C2C(=O)[C@]3(O)C(O)=C(C(N)=O)C(=O)C(N(C)C)C3C(O)C21 (stereo partly specified)
inactive: Potency [1] | outcome [6] | outcome [7] | Potency [3]

C=C1CCC2C(CC2(C)C)C(=O)CCC1O (stereo unspecified)
active: Potency [1] 2 µM
inactive: Potency [2] | outcome [6] | outcome [7] | Potency [3]

CN(N=O)C(=O)N[C@H]1C(O)C(O)C(CO)O[C@@H]1O (stereo partly specified)
inactive: Potency [1] | outcome [6] | outcome [7] | Potency [3]

Nc1nc(=O)n(C2OC(CO)C(O)C2O)cc1Cl (stereo unspecified)
inactive: Potency [1] | outcome [6] | outcome [7] | Potency [3]

CN(C)c1ccc(O)c2c1C[C@@H]1C[C@H]3C(N(C)C)C(=O)C(C(N)=O)=C(O)[C@@]3(O)C(=O)C1=C2O (stereo partly specified)
inactive: Potency [2] | outcome [6] | outcome [7] | Potency [3]

COc1cc(OC)c2c(=O)c(-c3ccccc3)coc2c1
active: Potency [1] 15.8 µM
inactive: Potency [2] | outcome [6] | outcome [7] | Potency [3]

CC(=O)OC(C)(C)C1Cc2cc3ccc(=O)oc3cc2O1 (stereo unspecified)
inactive: Potency [1] | outcome [6] | outcome [7] | Potency [3]

OC[C@H]1O[C@@H](n2cnc3c(NCc4ccccc4)ncnc32)[C@H](O)[C@@H]1O
inactive: Potency [1] | Potency [3]

O=C1OC(C(O)CO)C(O)=C1O (stereo unspecified)
inactive: Potency [1] | outcome [6] | outcome [7] | Potency [3]

COc1ccc(-c2oc3ccccc3c(=O)c2O)cc1
inactive: Potency [2] | Potency [3] | Potency [4]

c1ccc(-c2csc(-c3nc4ccccc4[nH]3)n2)cc1
active: Potency [1] 1.26 µM | Potency [3] 22.4 µM
inactive: Potency [2]

C=C1C(=O)OC2C[C@@]3(C)CCCC(C)C3=CC12 (stereo partly specified)
inactive: Potency [2] | outcome [6] | outcome [7] | Potency [3]
active: Potency [1] 7.94 µM

COc1ccc(/C=C/C(=O)c2cccs2)cc1OC
inactive: Potency [2] | Potency [3] | Potency [4]
active: Potency [1] 2.51 µM

CO[C@@]1(NC(=O)Cc2cccs2)C(=O)N2C(C(=O)O)=C(COC(N)=O)CSC21 (stereo partly specified)
inactive: Potency [1] | outcome [6] | outcome [7] | Potency [3]

C=C1c2cccc(O)c2C(O)=C2C(=O)[C@]3(O)C(O)=C(C(N)=O)C(=O)C(N(C)C)C3C(O)C12 (stereo partly specified)
inactive: Potency [1] | outcome [6] | outcome [7]
active: Potency [3] 39.8 µM

COc1ccc2c(=O)ccoc2c1
inactive: Potency [1] | outcome [6] | outcome [7] | Potency [3]

CC1(C)CC[C@]2(C(=O)O)CC[C@@]3(C)C(=CCC4[C@@]5(C)CCC(O)C(C)(C)C5CC[C@@]43C)C2C1 (stereo partly specified)
inactive: Potency [1] | outcome [6] | outcome [7] | Potency [3]

CC(=O)c1ccc[nH]1
inactive: Potency [1] | outcome [6] | outcome [7] | Potency [3]
